Values joined by “and” are separate entries in the source; they are usually repeats but may differ in a detail not shown here. Equal values may be shown once. Results filed as inconclusive are left out. Active and inactive are the calls of the source. Unless noted, calls come from the whole dose curve; as a rule, active = well fitted curve in the direction sought with a large enough effect; inconclusive = small, poorly fitted or top-dose-only effect, or another doubt; inactive = no such curve, though single readings can be large; an effect the other way counts as inactive or inconclusive.
Key:
[1] = Cellular Toxicity (caspase-3) Mesangial (AID 660);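 note: combined caspase 3 and 7 activity read by Caspase-Glo luminescence; cells exposed to compound for 16 h before the caspase read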
Outline: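 AC50 values come from Hill-equation fits of caspase 3/7 activation, measured as Caspase-Glo luminescence in human glomerular mesangial cells exposed to compound for 16 h at 37 °C; 100% set by 100 uM tamoxifen.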

[2] = Cellular Toxicity (caspase-3) SK-N-SH (AID 661)
Outline: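 Apoptosis readout in SK-N-SH neuroblastoma: Caspase-Glo 3/7 luminescence following 16 hr treatment in complete culture medium. Normalization used DMSO and 10 uM staurosporine controls.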

[3] = Cellular Toxicity (caspase-3) H-4-II-E (AID 663);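 note: cells exposed to compound for 16 hr before readout; 0% = DMSO basal and 100% = 100 µM tamoxifen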
Outline: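 H-4-II-E rat hepatoma, 1500 cells/well, 5 hr settle at 37 °C; compound 16 hr, 37 °C, complete medium; Caspase-Glo 3/7, 20 min RT; luminescence. DMSO = 0%, 100 uM tamoxifen = 100%; Hill-equation AC50.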

[4] = Cellular Toxicity (caspase-3) Hek293 (AID 664);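 note: cells exposed to compound for 16 h at 37 °C before readout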
Outline: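 Apoptosis readout: Caspase-Glo 3/7 signal in human HEK293 cells following 16-hour compound incubation. Responses scaled between DMSO baseline and 100 uM tamoxifen.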

[5] = Cellular Toxicity (caspase-3) N2a (AID 665); conditions: N2a cells, luminescence, normalized: DMSO 0%, 10 µM staurosporine 100%; at 92.2 µM (top of the series);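 note: compound exposure lasted 16 h at 37 °C before readout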
Outline: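 Concentration-response qHTS: compound-induced caspase-3/7 luminescence in N2a cells (16 h, 37 °C), relative to DMSO and 10 uM staurosporine controls; AC50 obtained using the standard Hill equation.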

[6] = Cellular Toxicity (caspase-3) Renal Proximal Tubule (AID 667); conditions: renal proximal tubule cells; at 91.7 µM (top of the series), primary cells freshly taken from rat, solvent-only wells 0%, staurosporine 100% unless noted;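 note: cells exposed to compound for 16 hours at 37 °C before detection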
Outline: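 Primary rat proximal tubule cells, 1000/well, 5 h plating at 37 °C, then compound 16 h at 37 °C. Caspase-Glo 3/7 reagent, 1 h RT, luminescence. Normalized to DMSO (basal) and 10 uM staurosporine (100%); Hill-fit AC50.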

[7] = MultiTox-Fluor Cytotoxicity Assay - LYMP1-001 - Dead Cells (AID 946)
Outline: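 Seed 2500 LYMP1-001 cells/well, incubate 5 hr at 37 C; add compound, 16 hr at 37 C; add MultiTox-Fluor reagent, 60 min RT; read dead-cell fluorescence Ex/Em=485/520. Normalize to DMSO and 15 uM tetraoctylammonium bromide.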

[8] = Cell Viability - LYMP1-002 - Assay at 16 hr (AID 948);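 note: 0% = DMSO alone and full effect = 92 µM tetraoctylammonium bromide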
Outline: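 Human lymphoblastoid cells (LYMP1-002), 2500/well, were preincubated 5 hr at 37 C, then exposed to compounds for 16 hr at 37 C in complete medium. Cellular ATP was read by CellTiter-Glo luminescence after 30 min at room temperature; AC50 from Hill fits.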

[9] = MultiTox-Fluor Cytotoxicity Assay - LYMP1-002 - Live Cells (AID 955); note: % is set by controls: 0 for no effect and ±100 for the full control effect
Outline: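 In this qHTS viability format, lymphoblastoid cells (LYMP1-002, human) received compound for 16 hr at 37 C. Fluorogenic GF-AFC cleavage by viable cells was detected at 405/510 nm after 1 h at room temperature.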

[10] = MultiTox-Fluor Cytotoxicity Assay - LYMP1-003 - Dead Cells (AID 961); note: nearly all actives have a fitted effect of over 70% in size
Outline: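 LYMP1-003 lymphoblastoid, 2500 cells/well, 5 hr settle then 16 hr cpd at 37 C; MultiTox-Fluor reagent 60 min RT; Ex/Em 485/520 dead-cell signal; norm. DMSO = 0%, 15 uM tetraoctylammonium bromide = 100%; Hill AC50.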

[11] = MultiTox-Fluor Cytotoxicity Assay - LYMP1-003 - Live Cells (AID 962);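 note: 0% = DMSO only and full loss = 92 µM tetraoctylammonium bromide; cytotoxic hits lower the live-cell protease signal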
Outline: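 Human lymphoblastoid line LYMP1-003 in complete culture medium, treated 16 hr with titrated compounds. Viable cells quantified via cell-permeant GF-AFC substrate fluorescence; AC50 derived by Hill fitting.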

[12] = Cell Viability - LYMP1-003 - Assay at 24 hr (AID 963);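 note: plate controls were DMSO only for no effect and tetraoctylammonium bromide positive control for full effect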
Outline: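 The lymphoblastoid line was treated with titrated compounds for 24 hours, and viable cell number estimated from luciferase-based ATP luminescence.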

[13] = Cell Viability - LYMP1-003 - Assay at 40 hr (AID 964); note: % is set by controls: 0 for no effect and ±100 for the full control effect; nearly all actives have a fitted effect of over 60% in size
Outline: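 Acute toxicity is scored as a concentration-dependent loss of intracellular ATP in LYMP1-003 cells (2500/well, complete medium) after 40 hr at 37 C, measured by CellTiter-Glo luminescence; AC50 values derive from standard Hill modelling.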

[14] = Cell Viability - LYMP2-025 (AID 976);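 note: plate controls were DMSO only for no effect and tetraoctylammonium bromide control for full effect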
Outline: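 Luminescent ATP readout after 24 hr treatment of a human lymphoblastoid line (LYMP2-025, 2500 cells/well, 37 C). Reagent developed 30 min at room temperature; AC50 fitted with the Hill equation.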

[15] = Cell Viability - LYMP2-002 (AID 977);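 note: compound exposure lasted 24 h at 37 °C; plate controls were DMSO only for no effect and 92 µM tetraoctylammonium bromide for full effect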
Outline: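 Human lymphoblastoid cells, 2500/well, complete medium; 5 h 37 C settle; compound 24 h 37 C; CellTiter-Glo, 30 min RT; luminescence. Decrease in ATP = cytotoxicity; AC50 via Hill equation.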

[16] = Cell Viability - LYMP2-006 (AID 978); note: % is set by controls: 0 for no effect and ±100 for the full control effect; nearly all actives have a fitted effect of over 60% in size
Outline: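 Human lymphoblastoid cells, 2500 per well, were preincubated 5 hr at 37 C, then exposed to compounds for 24 hr at 37 C in complete medium. Viability was read as intracellular ATP by CellTiter-Glo luminescence; AC50 from Hill-equation fits of qHTS concentration-response data.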

[17] = qHTS assay for small molecule agonists of the antioxidant response element (ARE) signaling pathway measured by Nrf2-dependant transcriptional activity (AID 720636; active = well fitted curve in the direction sought with a large enough effect in the repeat runs; an effect the other way counts as inactive or inconclusive;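 note: HepG2 cells with an ARE-driven luciferase reporter; % of control where 0% means no effect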)
Outline: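 HepG2 ARE-luc reporter line, 1% dialyzed FBS; 6 hr attachment at 37 C, compound pinned in, 16 hr at 37 C/5% CO2; ONE-Glo, 30 min RT, luminescence read.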

[18] = qHTS assay for small molecule agonists of the antioxidant response element (ARE) signaling pathway measured by Nrf2-dependant transcriptional activity - cell viability counter screen (AID 720653; active = well fitted curve in the direction sought with a large enough effect in the repeat runs; an effect the other way counts as inactive or inconclusive; note: % is set by controls: 0 for no effect and ±100 for the full control effect); conditions: ARE-bla HepG2 viability, CellTiter-Glo ATP luminescence, 16 h; stronger effect = lower value
Outline: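 ARE-bla HepG2 cells treated with compounds for 16 h at 37C; this counter screen measures viability as intracellular ATP by CellTiter-Glo luminescence after 30 min at room temperature.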

[19] = qHTS assay for cell viability of HEK293 cells (AID 743288); conditions: ATP luminescence (CellTiter-Glo), 18 h; max response: stronger effect = lower value; note: % is set by controls: 0 for no effect and ±100 for the full control effect; nearly all actives have a fitted effect of over 50% in size
Outline: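 After 18 h compound exposure at 37 C, parental HEK293 cells (2,000/well) are lysed with CellTiter-Glo and luminescence is read following 30 min at room temperature.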

[20] = qHTS assay for cell viability of the p53RE-bla HCT-116 cell line (AID 743292); note: % is set by controls: 0 for no effect and ±100 for the full control effect; nearly all actives have a fitted effect of over 55% in size
Outline: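 Luminescent ATP quantitation (CellTiter-Glo) served as the viability read-out; reagent was added after 16 h compound exposure at 37 C and read after 30 min at room temperature. Cells: p53RE-bla HCT-116, 4,000 per well.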

Brc1ccc(Oc2cc(Br)c(Br)cc2Br)c(Br)c1
inactive: outcome [1] | outcome [2] | outcome [3] | outcome [4] | caspase-3 activation [5] 12.3% and 4.39% | caspase-3 activation [6] 12.3% [at 91.7 µM] and -6.38% [at 91.7 µM] | Potency [7] | Potency [8] | outcome [9] | Potency [10] | Potency [11] | Potency [12] | Potency [13] | Potency [14] | Potency [15] | Potency [16] | outcome [17] | max response [18] -1.22% and 3.3% and -21% | max response [19] -22.3% and -23.6% | Potency [20]

C=CC(N)=O
inactive: outcome [1] | outcome [2] | outcome [3] | outcome [4] | caspase-3 activation [5] -0.525% and -0.998% | caspase-3 activation [6] 6.41% and -1% | Potency [7] | Potency [8] | outcome [9] | Potency [10] | Potency [11] | Potency [12] | Potency [13] | Potency [14] | Potency [15] | Potency [16] | outcome [17] | max response [18] -3.97% and 4.84% and 3.74% | max response [19] -9.64% and 2.95% and 5.31% | Potency [20]

C=CC(C)=O
inactive: outcome [1] | outcome [2] | outcome [3] | outcome [4] | caspase-3 activation [5] 0.266% | caspase-3 activation [6] -2.96% | Potency [7] | Potency [8] | outcome [9] | Potency [10] | Potency [11] | Potency [12] | Potency [13] | Potency [14] | Potency [15] | Potency [16] | outcome [17] | max response [18] 0.624% | max response [19] 0.318% | Potency [20]

CC(C)(C)OO
inactive: outcome [1] | outcome [2] | outcome [3] | outcome [4] | caspase-3 activation [5] -2.06% and -1.93% | caspase-3 activation [6] 12.8% and -1.63% | Potency [7] | Potency [8] | outcome [9] | Potency [10] | Potency [11] | Potency [12] | Potency [13] | Potency [14] | Potency [15] | Potency [16] | outcome [17] | max response [18] 15% and -27.6% | max response [19] -29% and 2.51% | Potency [20]

BrCCBr
inactive: outcome [1] | outcome [2] | outcome [3] | outcome [4] | caspase-3 activation [5] -3.9% | caspase-3 activation [6] -15.1% | Potency [7] | Potency [8] | outcome [9] | Potency [10] | Potency [11] | Potency [12] | Potency [13] | Potency [14] | Potency [15] | Potency [16] | outcome [17] | max response [18] 2.36% and -0.33% | max response [19] 2.15% and 1.92% | Potency [20]

Clc1nc(Cl)nc(Cl)n1
inactive: outcome [1] | outcome [2] | outcome [3] | outcome [4] | caspase-3 activation [5] 1.31% | caspase-3 activation [6] 1.34% | Potency [7] | Potency [8] | outcome [9] | Potency [10] | Potency [11] | Potency [12] | Potency [13] | Potency [14] | Potency [15] | Potency [16] | outcome [17] | max response [18] -4.92% and -7.17% | max response [19] -10.6% and 4.47% | Potency [20]

C=C(C)C#N
inactive: outcome [1] | outcome [2] | outcome [3] | outcome [4] | caspase-3 activation [5] -1.66% | caspase-3 activation [6] 7.27% | Potency [7] | Potency [8] | outcome [9] | Potency [10] | Potency [11] | Potency [12] | Potency [13] | Potency [14] | Potency [15] | Potency [16] | outcome [17] | max response [18] -12.2% and -0.888% | max response [19] -2.82% and -11% | Potency [20]

CC(C)(OO)c1ccccc1
inactive: outcome [1] | outcome [2] | outcome [3] | outcome [4] | caspase-3 activation [5] -2.62% | caspase-3 activation [6] -7.39% | Potency [7] | Potency [8] | outcome [9] | Potency [10] | Potency [11] | Potency [12] | Potency [13] | Potency [14] | Potency [15] | Potency [16] | outcome [17] | max response [18] -8.73% and -2.9% | max response [19] -6.54% and -1.29% | Potency [20]

From PubChem BioAssay (NCATS)
